In all, about 16,000 compounds went through this assay and about 5,100 (32%) were called active. Not shown: some 25% with an inconclusive outcome. Some of the results follow. Values without a mark were called inactive. Calls come from the whole dose curve; as a rule, active = well fitted curve in the direction sought with a large enough effect; inconclusive = small, poorly fitted or top-dose-only effect, or effect the other way; inactive = no such curve, though single readings can be large or run the other way.
% is set by controls: 0 for no effect and ±100 for the full control effect.

The target in this experiment is Cytochrome P450 3A4 (Homo sapiens) (UniProt P08684). Put plainly: Cytochrome panel assay with activity outcomes. Particulars: recombinant CYP, pro-luciferin dealkylation, luminescence, p450-cyp3a4; series mostly up to 57.1 µM; activity, negative = inhibition: at the top concentration.
Sequence of Cytochrome P450 3A4 (Homo sapiens) (P08684 whole entry, looked up): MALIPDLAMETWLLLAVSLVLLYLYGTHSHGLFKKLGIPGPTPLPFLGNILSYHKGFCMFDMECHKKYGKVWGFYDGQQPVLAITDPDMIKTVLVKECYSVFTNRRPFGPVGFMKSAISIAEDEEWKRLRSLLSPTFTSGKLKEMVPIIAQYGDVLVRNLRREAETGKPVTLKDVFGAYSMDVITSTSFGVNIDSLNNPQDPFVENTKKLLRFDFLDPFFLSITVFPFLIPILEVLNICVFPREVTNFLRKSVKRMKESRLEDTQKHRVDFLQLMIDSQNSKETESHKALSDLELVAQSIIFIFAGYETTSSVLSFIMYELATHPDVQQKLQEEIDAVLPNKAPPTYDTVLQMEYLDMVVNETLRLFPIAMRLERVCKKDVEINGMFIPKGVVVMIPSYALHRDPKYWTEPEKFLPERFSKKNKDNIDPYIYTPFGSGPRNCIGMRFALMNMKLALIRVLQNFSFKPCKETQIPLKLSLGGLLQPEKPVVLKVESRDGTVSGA
As for `Cn1c(=O)c2[nH]c(CSCc3ccccc3)nc2n(C)c1=O`, the activity, negative = inhibition was -25% [at 11.4 µM].

Turning to `COc1cccc(Cn2c(=O)c(-c3cc(F)cc(F)c3)nc3cnc(N(C)C)nc32)c1`, the “activity, negative = inhibition” value is -27.5%.

`c1ccc(Cc2nnc(Sc3ccccc3)c3ccccc23)cc1`: the half-maximal activity concentration (AC50) is 12.6 µM (active).

On to `NCCCCCCNS(=O)(=O)c1cccc2ccccc12`, for which the concentration at half-maximal activity (AC50) was 6.31 µM (active).

For `COC(=O)c1cc(Br)c(=O)n(CCN2CCCC2)c1`, the “activity, negative = inhibition” value is 8.19% [at 2.29 µM].

For `N#CCCn1c(=O)c(-c2ccccc2)nc2cnc(Nc3ccccc3)nc21`, the “activity, negative = inhibition” value was -28.1%.

`O=C(CCCn1c(=S)[nH]c2ccc(Br)cc2c1=O)N1CCN(c2ccccn2)CC1`: the AC50 was 1.26 µM (active).

Turning to `O=C(c1ccccc1)c1nn(-c2ccccc2)c(=O)cc1C(F)(F)F`, the “activity, negative = inhibition” value was 32.3%.

Consider `O=C(c1ccc(Cl)c(Cl)c1)c1cc(-c2ccccn2)c(N2CCOCC2)s1`, for which the AC50 is 14.1 µM (active).

`CC(CC(=O)O)(CC(=O)O)c1ccccc1`: the activity, negative = inhibition was 0.682% [at 11.4 µM].

Consider `C#CCCCO/N=C1/C[C@@H](O)[C@@H](O)[C@@H]2[C@@H]3C(=O)N(C4CCCCC4)C(=O)[C@H]3CC[C@@H]12`, for which the concentration at half-maximal activity (AC50) is 3.16 µM (active).

Regarding `CN(C)CCSCCO`, the activity, negative = inhibition was -12.3% [at 11.4 µM].

In the case of `CCn1c(=O)[nH]c2ccccc2c1=O`, the activity, negative = inhibition was 5.24% [at 2.29 µM].

As to `CCN(CC)CC[n+]1ccc2c(C)c3[nH]c4ccc(O)cc4c3c(C)c2c1`, the activity, negative = inhibition is -18.3% [at 11.4 µM].

Regarding `CCc1ccc(NC(=O)c2cc(C(C)C)on2)cc1`, the “activity, negative = inhibition” value is -3.41%.

As to `CSC(N)=NCCC[C@@H](N)C(=O)O`, the AC50 result is “inactive”.

With `O=C(O)c1cccnc1SCC(=O)N1CCCCCC1`, the “activity, negative = inhibition” value is 4.51%.

For the compound `CN(C)c1ncc2nc(-c3ccc(F)cc3)c(=O)n(CCC#N)c2n1`, the “activity, negative = inhibition” value is -6.39%.

Take `Cc1c(C)n(C)c2ccc(C(=O)Nc3cccc4ccccc34)cc12`: the AC50 is 14.1 µM (active).

Consider `C/C(=N\OC(=O)NC1CCCCC1)c1sc(-c2ccccc2)nc1C`, for which the AC50 is 15.8 µM (active).

With `CC(=O)NC1(c2cccc(F)c2)CCN(CC(=O)NC2CCCCC2)CC1`, the “activity, negative = inhibition” value is -27.6%.

With `CC(C)(N)C(=O)N[C@@H]1C(=O)N2[C@@H]1SC(C)(C)[C@H]2C(=O)O`, the activity, negative = inhibition is -5.57% [at 11.4 µM].

Take `COc1ccccc1-c1ccc2ncnc(N3CCN(C)CC3)c2c1`: the AC50 was 3.16 µM (active).

Regarding `c1ccc2c(CN3CCN(Cc4c[nH]c5ccccc45)CC3)c[nH]c2c1`, the activity, negative = inhibition was -20.1% [at 11.4 µM].

As for `O=C(Nc1cccc(F)c1)N1CC2(CCN(S(=O)(=O)c3ccccc3)CC2)C1`, the “activity, negative = inhibition” value was -16.5%.

For the compound `CCCNS(=O)(=O)c1ccc(OCC(=O)OC)cc1`, the “activity, negative = inhibition” value was -2.12%.

`COc1ccc(CCC(C)Nc2cccc(F)c2)cc1` (configuration not stated): the “activity, negative = inhibition” value is 18.9%.

Take `CNc1ncnc2c1ncn2[C@@H]1O[C@H](CO)[C@@H](O)[C@@H]1O`: the activity, negative = inhibition was 10% [at 25.6 µM].

`Cc1cccc(CNc2ncnc3ccc(-c4ccc5c(c4)OCO5)cc23)c1`: the half-maximal activity concentration (AC50) is 2 µM (active).

Take `CCn1c(N)nc2ccccc21`: the “activity, negative = inhibition” value was -22.1%.

Consider `O=C(O)/C=C(/C(=O)O)[C@]12CCN3CC4=CCO[C@@H]5CC(=O)N[C@@H]1[C@H]5[C@H]4C[C@H]32`, for which the activity, negative = inhibition is 2.64% [at 11.4 µM].

`Cc1ccc(SCc2nnc(NC(=O)c3ccccc3)s2)cc1`: the “activity, negative = inhibition” value was 6.01%.

For the compound `CCNc1ncc2nc(-c3ccc(F)cc3)c(=O)n(CCC#N)c2n1`, the “activity, negative = inhibition” value was -24.5%.

For the compound `Cn1c(-c2sc(=S)n(-c3ccccc3)c2N)nc2ccccc21`, the AC50 is 4.47 µM (active).

For the compound `CCn1c(COc2ccccc2)nnc1SCC(=O)c1cccc([N+](=O)[O-])c1`, the AC50 is 12.6 µM (active).

Turning to `CN(C)c1ccc(-c2nc(N(C)C)c3ccccc3n2)cc1`, the concentration at half-maximal activity (AC50) was 12.6 µM (active).

Consider `CN(C)C(=O)c1ccc(-c2nccc(N(C)Cc3ccco3)n2)cc1`, for which the “activity, negative = inhibition” value is 20.6%.

Turning to `Cc1ccc(NC(=O)C2(NC(=O)c3cccc(N4C(=O)CSC4c4ccccc4)c3)CCCCC2)cc1` (configuration not stated), the AC50 is 2.82 µM (active).

As to `C=C(Br)CN(C)CC(=C)Br`, the activity, negative = inhibition was -1.54% [at 11.4 µM].

`O=c1c(-c2ccccc2)nc2cnc(Oc3cccc(Cl)c3)nc2n1C1CC1`: the “activity, negative = inhibition” value is 6.74%.

For `COc1ccc(-c2cc(C3CCN(c4cc(Cl)nc(N)n4)CC3)[nH]n2)cc1`, the AC50 was 28.2 µM (active).

`Cc1ccc(N(C(=O)C(F)(F)F)C(C(=O)NC2CCCCC2)c2cccs2)cc1C` (configuration not stated): the concentration at half-maximal activity (AC50) was 6.31 µM (active).

Turning to `O=C(c1ccncc1)N1CCC2(CC1)CCN(c1ccccn1)CC2`, the “activity, negative = inhibition” value was -20.5%.

For the compound `Fc1ccc(Cn2c(SCc3ccc(F)c(C(F)(F)F)c3)nnc2C(F)(F)F)cc1`, the AC50 is 20 µM (active).

As to `COc1ccc(Oc2ncc3ncc(=O)n(C[C@H]4CCCO4)c3n2)cc1`, the AC50 was 12.6 µM (active).

Consider `CC(=O)Nc1ccc(Nc2ncc([N+](=O)[O-])c(Nc3ccc(NC(C)=O)cc3)n2)cc1`, for which the concentration at half-maximal activity (AC50) is 6.31 µM (active).

Consider `O=C1[C@H]2[C@H]3[C@H](O)[C@H](O)C/C(=N/OC[C@@H](O)COCc4ccco4)[C@@H]3CC[C@@H]2C(=O)N1C[C@@H]1CCCO1`, for which the activity, negative = inhibition is -23.9% [at 11.4 µM].

With `N#C/C(=C\c1c[nH]c2ccccc12)C(=O)c1ccc(O)c(O)c1`, the AC50 was 7.94 µM (active).

Turning to `O=c1c(-c2ccccc2)nc2cnc(N3CCNCC3)nc2n1C1CC1`, the AC50 is 12.6 µM (active).

Take `CCOC(=O)CCc1c(C)nc2ncnn2c1C`: the “activity, negative = inhibition” value is -3.42%.

On to `NC(=O)N1c2ccccc2C=Cc2ccccc21`, for which the activity, negative = inhibition is -8.2% [at 25.6 µM].

For `CCOc1cc(C)ccc1OCc1nnc(SCC(=O)c2cccc([N+](=O)[O-])c2)n1CC`, the AC50 is 2.82 µM (active).

For the compound `N#Cc1c2n(c3c(=S)nc[nH]c13)CCCCC2`, the activity, negative = inhibition is 9.26% [at 2.29 µM].

For the compound `O=C(c1ccc(N2CCCCC2)c([N+](=O)[O-])c1)N(Cc1ccccc1)c1ccccn1`, the AC50 was 3.55 µM (active).

As for `CC(=O)NC1=NN(c2ccccc2)C(=O)C1`, the “activity, negative = inhibition” value was -7.33%.

As for `Cc1ccccc1CSc1nnc(-c2cccs2)n1Cc1ccco1`, the AC50 is 4.47 µM (active).

Regarding `C[C@@H]1/C=C\CC(=O)OC[C@H]2O[C@@H](C=C[C@@H]2O)[C@H](C)/C=C\CC(=O)OC[C@H]2O[C@H]1C=C[C@@H]2O`, the activity, negative = inhibition was -21.3% [at 11.4 µM].

Turning to `CCOC(=O)Cc1cc(=O)n2[nH]c(C)c(C#N)c2n1`, the “activity, negative = inhibition” value was 14%.

With `O=C(Cc1ccc(Br)cc1)Nc1ccccc1Sc1ccccc1`, the AC50 is 6.31 µM (active).

Take `CCOC(=O)c1sc(NS(=O)(=O)c2ccccc2)nc1C`: the “activity, negative = inhibition” value was -13.8%.

Regarding `COCCNC(=O)[C@H](C)[C@H]1C[C@]1(C)[C@H](NC(=O)OCc1ccccc1)c1ccccc1`, the AC50 is 3.16 µM (active).

As for `C[C@@H](C(=O)NCCc1c[nH]c2ccccc12)[C@@H]1C[C@@]1(C)[C@@H](NC(=O)OCc1ccccc1)c1ccccc1`, the concentration at half-maximal activity (AC50) was 3.16 µM (active).

For `O=C1CN2CCN(CC2)CC(=O)Nc2ccc(cc2)S(=O)(=O)c2ccc(cc2)NC(=O)CN2CCN(CC2)CC(=O)Nc2ccc(cc2)S(=O)(=O)c2ccc(cc2)N1`, the activity, negative = inhibition is -29.8% [at 11.4 µM].

For the compound `COc1cccc(-c2nc(N(C)Cc3ccco3)c3ccccc3n2)c1`, the concentration at half-maximal activity (AC50) was 10 µM (active).

Consider `COc1ccccc1CCn1c(=O)c(-c2cccc(F)c2)nc2cncnc21`, for which the AC50 was 3.16 µM (active).

On to `Cc1cc(C)cc(NC(=O)CCc2nc3ccccc3[nH]2)c1`, for which the AC50 is 2.82 µM (active).

In the case of `CC1CCN(CCc2nc3cc(NC(=O)NC4CCCCC4)ccc3n2C)CC1`, the “activity, negative = inhibition” value was -7.07%.

Take `O=C1C=C(NCCc2cc(Br)c(O)c(Br)c2)C(=O)c2ncccc21`: the AC50 is 3.16 µM (active).

Turning to `COc1ccc(N2CC(C(=O)OCC(=O)c3cccc(OC)c3)CC2=O)cc1` (configuration not stated), the AC50 was 14.1 µM (active).

For the compound `O=C(O)c1ccccc1C(=O)Nc1cc2c(cc1Br)-c1ccccc1C2=O`, the activity, negative = inhibition is -24.8% [at 11.4 µM].

In the case of `O=C(N/N=C\c1ccc2c(c1)CCC2)c1ccccc1O`, the activity, negative = inhibition is -19.2% [at 11.4 µM].

With `COCCNc1cc(-c2ccccc2C)ncn1`, the “activity, negative = inhibition” value was -2.95%.

As for `CC(C)(C)c1cc2c(O)c(c1)Cc1cc(C(C)(C)C)cc(c1O)Cc1cc(C(C)(C)C)cc(c1O)Cc1cc(C(C)(C)C)cc(c1O)Cc1cc(C(C)(C)C)cc(c1O)Cc1cc(C(C)(C)C)cc(c1O)Cc1cc(C(C)(C)C)cc(c1O)Cc1cc(C(C)(C)C)cc(c1O)C2`, the activity, negative = inhibition was -24.5% [at 11.4 µM].

As to `CCc1ccc(C(=O)COC(=O)C(Cc2ccccc2)NC(=O)C2CCC(C)CC2)cc1` (configuration not stated), the half-maximal activity concentration (AC50) is 3.55 µM (active).

`COc1ccc(C)cc1NC(=O)CN1CCN(S(=O)(=O)c2ccc(F)cc2)CC1`: the AC50 is 7.94 µM (active).

As to `Cc1cc2[nH]c(=O)c3ccccc3n2n1`, the “activity, negative = inhibition” value is -11%.

Turning to `O=C1C(Cl)=C(Nc2ccc(S(=O)(=O)Nc3ccccn3)cc2)C(=O)c2ccccc21`, the “activity, negative = inhibition” value is -10.8% [at 11.4 µM].

`CCOC(=O)CSc1nnc(Cc2ccccc2)n1-c1cccc(Cl)c1`: the concentration at half-maximal activity (AC50) is 2 µM (active).

In the case of `O=C1C2CCCN2c2ccc(S(=O)(=O)N3CCOCC3)cc2N1Cc1cccc(C(F)(F)F)c1` (configuration not stated), the AC50 was 15.8 µM (active).

With `CCOc1ccc(NC(=O)C(=O)NCC2CCCN2CC)cc1` (configuration not stated), the “activity, negative = inhibition” value was -4.42%.

For `COc1ncc2nc(-c3ccc(F)cc3)c(=O)n(Cc3ccc(F)cc3)c2n1`, the AC50 was 3.16 µM (active).

`c1ccc(CNc2nc(-c3ccoc3)nc3ccccc23)cc1`: the AC50 was 12.6 µM (active).

Take `COC(=O)[C@@]1(Cc2ccc(F)cc2)[C@H]2c3cc(C(=O)N(C)C)n(Cc4ccc(C(F)(F)F)nc4)c3C[C@H]2CN1C(=O)c1ccccc1`: the AC50 is 1.26 µM (active).

Turning to `Clc1ccc([C@H](Cn2ccnc2)OCc2csc3c(Cl)cccc23)c(Cl)c1`, the AC50 is 0.794 µM (active).

Turning to `COc1cccc([C@@H]2Oc3ccc(OC)cc3/C(=N/O[C@@H](C)c3cn([C@H]4COC[C@H]4O)nn3)[C@@H]2O)c1`, the AC50 was 3.16 µM (active).

Regarding `CCNc1ncc2nc(-c3ccc(Cl)cc3)c(=O)n(Cc3cccc(OC)c3)c2n1`, the “activity, negative = inhibition” value was -5.08%.

`CCn1c(SCC(=O)N2CCN(S(=O)(=O)c3ccccc3)CC2)nnc1-c1cccs1`: the concentration at half-maximal activity (AC50) is 1.12 µM (active).

Consider `Cn1c(CN2CCCCC2)nc2cc(NC(=O)c3ccc(Cl)cc3)ccc21`, for which the AC50 is 15.8 µM (active).

With `CCn1c(=O)cc(SCC(=O)Nc2cc(OC)c(OC)c(OC)c2)c2ccccc21`, the concentration at half-maximal activity (AC50) was 5.01 µM (active).

In the case of `COc1ccccc1-c1ccc2ncnc(NCCNC(C)=O)c2c1`, the AC50 is 20 µM (active).

`Cc1ccc(S(=O)(=O)NC(=O)Nc2ncn[nH]2)cc1`: the “activity, negative = inhibition” value is -2.15% [at 11.4 µM].

In the case of `CCOc1ccc2c(c1)nc(SCC(=O)c1ccc(Br)s1)n2C`, the half-maximal activity concentration (AC50) (in general, the concentration at which the activity in the assay is half-maximal) was 6.31 µM (active).

Regarding `CS/C(N)=N/N=C/c1ccc([N+](=O)[O-])cc1`, the “activity, negative = inhibition” value is -16.9%.

In the case of `CCOC(=O)c1ccc(NC(=O)C2(c3ccc(OC)cc3)CCOCC2)cc1`, the activity, negative = inhibition is -2.41% [at 2.29 µM].

With `O=S(=O)(NCc1cccnc1)c1ccc(Cl)nc1`, the activity, negative = inhibition was 5.89% [at 2.29 µM].

Consider `O=C(N/N=C/c1cccc(C(F)(F)F)c1)C1CCN(c2ncc(C(F)(F)F)cc2Cl)CC1`, for which the “activity, negative = inhibition” value was -7.12%.

As for `CC12c3ccccc3C(c3ccccc31)C1C(=O)N(Cc3cccnc3)C(=O)C12` (configuration not stated), the concentration at half-maximal activity (AC50) was 1.58 µM (active).
